Our source for the PXC50 and Percent Effect values is ChEMBL document CHEMBL3988442, “University of Dundee, Small-Polar-MMV Screening Library” (2021).

Test [1] deals with T1, Methionyl-tRNA synthetase, putative (Leishmania donovani (strain BPK282A1)) (UniProt E9BF75).
T1 sequence (whole entry): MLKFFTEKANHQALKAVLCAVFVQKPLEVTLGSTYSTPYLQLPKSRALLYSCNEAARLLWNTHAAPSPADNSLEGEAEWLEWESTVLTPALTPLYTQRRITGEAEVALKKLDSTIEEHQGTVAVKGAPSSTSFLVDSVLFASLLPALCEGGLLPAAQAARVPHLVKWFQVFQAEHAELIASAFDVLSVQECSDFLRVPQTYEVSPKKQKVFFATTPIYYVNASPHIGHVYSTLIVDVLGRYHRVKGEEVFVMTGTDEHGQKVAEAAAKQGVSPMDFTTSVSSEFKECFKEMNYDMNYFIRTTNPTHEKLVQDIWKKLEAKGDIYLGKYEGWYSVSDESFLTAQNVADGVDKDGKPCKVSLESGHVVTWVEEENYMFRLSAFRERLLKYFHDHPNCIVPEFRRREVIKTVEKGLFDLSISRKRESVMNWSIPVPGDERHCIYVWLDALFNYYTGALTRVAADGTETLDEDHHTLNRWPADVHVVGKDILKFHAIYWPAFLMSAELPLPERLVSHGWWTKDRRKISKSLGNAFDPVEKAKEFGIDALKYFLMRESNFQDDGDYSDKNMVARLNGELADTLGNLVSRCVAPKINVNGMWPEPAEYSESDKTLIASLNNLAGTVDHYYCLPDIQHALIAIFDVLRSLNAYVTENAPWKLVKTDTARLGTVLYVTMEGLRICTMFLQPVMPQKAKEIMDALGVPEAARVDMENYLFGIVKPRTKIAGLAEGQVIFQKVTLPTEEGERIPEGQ
The test is described as follows: Leishmania donovani Methionine tRNA synthetase (LdMetRS):v7. Dose response assay. Further details: conc 80 nM, time 150 minutes. The format is functional.

Test [2] deals with Protein translocase subunit SecA (Escherichia coli (strain K12)) (UniProt P10408). Description: Assay to Identify E. coli SecA ATPase Inhibitors. Format: functional. Further details: scale not given: direction of the effect not stated beside the values. Particulars: 30 µM.
Test [3] addresses T2, Ubiquitin-activating enzyme e1, putative (Leishmania donovani (strain BPK282A1)) (UniProt E9BSI1).
T2 sequence (whole entry): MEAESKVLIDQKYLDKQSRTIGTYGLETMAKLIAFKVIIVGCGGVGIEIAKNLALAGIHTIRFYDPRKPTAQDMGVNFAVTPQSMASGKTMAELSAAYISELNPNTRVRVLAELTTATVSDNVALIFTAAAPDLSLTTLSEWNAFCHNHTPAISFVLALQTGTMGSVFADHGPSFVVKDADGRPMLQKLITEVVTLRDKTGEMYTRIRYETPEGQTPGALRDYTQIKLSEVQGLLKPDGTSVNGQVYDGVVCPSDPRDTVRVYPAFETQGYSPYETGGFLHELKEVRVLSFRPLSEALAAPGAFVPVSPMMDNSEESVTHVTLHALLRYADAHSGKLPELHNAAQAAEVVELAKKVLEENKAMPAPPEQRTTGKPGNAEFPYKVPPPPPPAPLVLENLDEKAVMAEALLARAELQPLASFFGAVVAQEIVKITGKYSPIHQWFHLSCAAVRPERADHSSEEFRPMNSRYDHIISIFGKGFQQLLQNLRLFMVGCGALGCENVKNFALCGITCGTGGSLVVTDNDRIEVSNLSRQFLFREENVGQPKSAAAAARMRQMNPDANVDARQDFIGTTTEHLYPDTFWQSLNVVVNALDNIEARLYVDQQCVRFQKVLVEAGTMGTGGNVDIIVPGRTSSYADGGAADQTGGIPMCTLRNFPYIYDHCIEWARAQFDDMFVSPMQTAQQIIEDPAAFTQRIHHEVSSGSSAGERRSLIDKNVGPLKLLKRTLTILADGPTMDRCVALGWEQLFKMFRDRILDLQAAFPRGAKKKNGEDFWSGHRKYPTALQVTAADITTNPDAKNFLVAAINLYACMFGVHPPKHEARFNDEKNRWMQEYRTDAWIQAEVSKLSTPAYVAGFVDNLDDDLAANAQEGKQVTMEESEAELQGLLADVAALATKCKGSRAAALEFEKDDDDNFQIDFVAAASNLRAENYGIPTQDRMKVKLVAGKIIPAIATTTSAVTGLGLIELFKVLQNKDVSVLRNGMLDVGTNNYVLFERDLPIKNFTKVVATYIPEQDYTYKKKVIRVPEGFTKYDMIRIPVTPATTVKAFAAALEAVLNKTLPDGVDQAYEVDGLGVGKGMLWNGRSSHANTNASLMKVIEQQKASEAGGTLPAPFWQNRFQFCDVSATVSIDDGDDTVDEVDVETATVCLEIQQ
Description: Leishmania donovani Ubiquitin Activating Enzyme (LdE1). The format is functional. Further details: scale not given: direction of the effect not stated beside the values. Conditions: 30 µM.

The target of test [4] is AMP-activated protein kinase, AMPK (Homo sapiens) (UniProt P54646+O43741+P54619+Q9UGJ0+Q9Y478+Q13131+Q9UGI9). Description: AMP-dependent Kinase enzyme assay. An in vitro enzyme assay that detects ADP turnover that is directly proportional to AMPK activity. This uses naive AMPK that is activated during the assay with MK-8722. The format is functional. Further details: scale not given: direction of the effect not stated beside the values. Conditions: 30 µM.

In test [5] the target is Sialic acid-binding Ig-like lectin 9 (Homo sapiens) (UniProt Q9Y336). The test is described as follows: Hs-Siglec9 ALPHAscreen SOP 20170721. Conditions: 10 µM. Further details: scale not given: direction of the effect not stated beside the values. A general note: Bead proximity is the source of the signal in Alpha formats.
The subject of the next test is Trypanosoma cruzi. Description: Trypanosoma cruzi phosphomannomutase and mannose-1-phosphate guanylyltransferase assay. Further details: scale not given: direction of the effect not stated beside the values. Conditions: 10 µM. The format is functional.
Test [6] concerns the target T3, Arginase-2, mitochondrial (Homo sapiens) (UniProt P78540).
T3 sequence (whole entry): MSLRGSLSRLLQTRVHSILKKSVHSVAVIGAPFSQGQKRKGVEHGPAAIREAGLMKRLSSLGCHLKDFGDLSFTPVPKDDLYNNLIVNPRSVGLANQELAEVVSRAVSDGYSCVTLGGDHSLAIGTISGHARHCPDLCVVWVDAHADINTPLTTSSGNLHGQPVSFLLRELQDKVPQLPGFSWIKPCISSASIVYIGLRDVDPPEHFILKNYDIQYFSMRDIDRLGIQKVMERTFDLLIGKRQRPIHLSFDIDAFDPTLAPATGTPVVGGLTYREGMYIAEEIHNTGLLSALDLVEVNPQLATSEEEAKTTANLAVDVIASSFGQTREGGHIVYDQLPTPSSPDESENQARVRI
The test is described as follows: in vitro enzyme assay to detect the production of urea directly proportional to the activity of Arginase II. The format is functional. Further details: scale not given: in the data most compounds retested in dose-response had high values. Particulars: 33.3 µM.

Test [7] deals with T4, Proteasome subunit beta (Trypanosoma cruzi) (UniProt O96673).
T4 sequence (whole entry): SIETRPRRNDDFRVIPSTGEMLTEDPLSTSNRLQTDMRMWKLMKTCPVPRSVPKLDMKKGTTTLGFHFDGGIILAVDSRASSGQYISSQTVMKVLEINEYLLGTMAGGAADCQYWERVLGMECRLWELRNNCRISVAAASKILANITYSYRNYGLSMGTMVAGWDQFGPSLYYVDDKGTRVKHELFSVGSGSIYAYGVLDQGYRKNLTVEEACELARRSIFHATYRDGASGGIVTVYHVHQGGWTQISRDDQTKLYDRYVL
The test is described as follows: Trypanosoma cruzi proteasome chymotrypsin-like activity (TcProtChymo) assay. The format is functional. Also noted: scale not given: in the data most compounds retested in dose-response had high values. Conditions: 9.37 µM.

For a further test, the species on record is Homo sapiens. The test is described as follows: To identify inhibition of the IFN signalling (Jak-Stat) pathway via expression of an eGFP reporter gene under the control of an IFN-stimulated response element (ISRE) containing MxA promoter. Format: functional. Further details: scale not given: direction of the effect not stated beside the values. Conditions: 30 µM. On the technique in general: A reporter such as luciferase makes a cellular process visible.

Test [8] has as its target T5, Tyrosyl-tRNA synthetase, putative (Trypanosoma cruzi (strain CL Brener)) (UniProt Q4DSP6).
T5 sequence (whole entry): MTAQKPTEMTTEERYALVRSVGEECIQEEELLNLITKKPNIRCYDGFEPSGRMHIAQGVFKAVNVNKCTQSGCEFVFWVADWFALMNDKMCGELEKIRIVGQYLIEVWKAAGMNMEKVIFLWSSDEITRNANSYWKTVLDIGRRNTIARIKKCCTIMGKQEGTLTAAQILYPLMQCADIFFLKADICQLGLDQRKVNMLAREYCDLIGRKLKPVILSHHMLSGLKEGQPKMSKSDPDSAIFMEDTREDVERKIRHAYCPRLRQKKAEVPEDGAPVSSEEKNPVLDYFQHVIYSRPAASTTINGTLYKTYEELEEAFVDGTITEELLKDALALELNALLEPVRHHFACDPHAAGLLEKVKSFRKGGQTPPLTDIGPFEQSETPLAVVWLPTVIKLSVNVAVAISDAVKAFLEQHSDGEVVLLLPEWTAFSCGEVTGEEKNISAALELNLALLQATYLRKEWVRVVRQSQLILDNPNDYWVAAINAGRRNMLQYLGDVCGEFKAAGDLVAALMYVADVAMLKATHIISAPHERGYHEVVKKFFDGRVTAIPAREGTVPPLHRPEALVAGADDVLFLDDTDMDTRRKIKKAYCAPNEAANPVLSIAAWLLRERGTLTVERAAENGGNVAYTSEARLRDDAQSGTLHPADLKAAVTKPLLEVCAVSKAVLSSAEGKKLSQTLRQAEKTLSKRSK
The test is described as follows: Trypanosoma cruzi tyrosyl tRNA synthetase (TcYRS) _High Tyrosine SOP. Format: functional. Also noted: scale not given: in the data most compounds retested in dose-response had high values. Conditions: 30 µM.

Test [9] concerns the target T5, Tyrosyl-tRNA synthetase, putative (Trypanosoma cruzi (strain CL Brener)). The test is described as follows: Trypanosoma cruzi tyrosyl tRNA synthetase (TcYRS) SOP. The format is functional. Further details: scale not given: direction of the effect not stated beside the values. Conditions: 30 µM.
For test [10], the target named is Chromo domain-containing protein 1 (Saccharomyces cerevisiae (strain ATCC 204508 / S288c) (Baker's yeast)) (UniProt P32657). Description: ScCHD-1 Enzyme Inhibition Assay. The format is functional. Also noted: scale not given: in the data most compounds retested in dose-response had high values. Particulars: 30 µM.

Molecules are shown by their SMILES. For some assays here: Results with a measured potency or affinity are listed apart.

Sequence of Protein translocase subunit SecA (Escherichia coli (strain K12)) (P10408 whole entry): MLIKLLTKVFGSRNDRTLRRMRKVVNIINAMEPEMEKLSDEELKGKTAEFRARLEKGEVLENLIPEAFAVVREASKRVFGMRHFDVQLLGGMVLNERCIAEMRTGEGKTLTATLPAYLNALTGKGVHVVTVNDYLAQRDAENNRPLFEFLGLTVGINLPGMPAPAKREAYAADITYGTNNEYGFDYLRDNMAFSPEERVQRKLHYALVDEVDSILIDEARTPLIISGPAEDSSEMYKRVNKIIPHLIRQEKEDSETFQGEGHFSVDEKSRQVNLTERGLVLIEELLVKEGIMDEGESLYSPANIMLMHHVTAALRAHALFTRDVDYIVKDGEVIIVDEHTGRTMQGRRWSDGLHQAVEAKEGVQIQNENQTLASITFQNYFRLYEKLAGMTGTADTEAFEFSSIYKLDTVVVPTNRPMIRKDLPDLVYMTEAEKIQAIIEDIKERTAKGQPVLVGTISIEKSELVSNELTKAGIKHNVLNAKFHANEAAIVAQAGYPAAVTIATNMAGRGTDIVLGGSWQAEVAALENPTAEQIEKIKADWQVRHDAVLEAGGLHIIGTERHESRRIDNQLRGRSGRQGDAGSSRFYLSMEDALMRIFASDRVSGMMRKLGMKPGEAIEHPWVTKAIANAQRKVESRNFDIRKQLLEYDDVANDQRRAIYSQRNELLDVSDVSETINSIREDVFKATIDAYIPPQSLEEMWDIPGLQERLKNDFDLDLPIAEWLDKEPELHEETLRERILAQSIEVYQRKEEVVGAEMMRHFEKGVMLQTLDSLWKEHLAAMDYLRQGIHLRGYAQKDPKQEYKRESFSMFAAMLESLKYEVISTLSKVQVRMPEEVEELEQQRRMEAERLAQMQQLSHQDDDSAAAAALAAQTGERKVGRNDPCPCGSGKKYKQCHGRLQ
Sequence of Sialic acid-binding Ig-like lectin 9 (Homo sapiens) (Q9Y336 whole entry): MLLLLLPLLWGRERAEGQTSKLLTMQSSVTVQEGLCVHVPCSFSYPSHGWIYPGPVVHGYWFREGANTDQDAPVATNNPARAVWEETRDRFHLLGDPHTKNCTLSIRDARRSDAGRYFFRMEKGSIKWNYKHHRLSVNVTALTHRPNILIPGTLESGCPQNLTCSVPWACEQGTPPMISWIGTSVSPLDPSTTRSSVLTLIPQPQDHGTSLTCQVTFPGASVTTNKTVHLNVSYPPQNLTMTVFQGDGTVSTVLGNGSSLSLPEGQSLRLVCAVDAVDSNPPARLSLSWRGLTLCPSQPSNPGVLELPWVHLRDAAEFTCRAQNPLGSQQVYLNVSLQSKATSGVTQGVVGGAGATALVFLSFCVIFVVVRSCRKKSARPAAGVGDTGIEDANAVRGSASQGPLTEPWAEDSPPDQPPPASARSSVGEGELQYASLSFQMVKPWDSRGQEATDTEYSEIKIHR
Sequence of Chromo domain-containing protein 1 (Saccharomyces cerevisiae (strain ATCC 204508 / S288c) (Baker's yeast)) (P32657 whole entry, the tested form may be a part): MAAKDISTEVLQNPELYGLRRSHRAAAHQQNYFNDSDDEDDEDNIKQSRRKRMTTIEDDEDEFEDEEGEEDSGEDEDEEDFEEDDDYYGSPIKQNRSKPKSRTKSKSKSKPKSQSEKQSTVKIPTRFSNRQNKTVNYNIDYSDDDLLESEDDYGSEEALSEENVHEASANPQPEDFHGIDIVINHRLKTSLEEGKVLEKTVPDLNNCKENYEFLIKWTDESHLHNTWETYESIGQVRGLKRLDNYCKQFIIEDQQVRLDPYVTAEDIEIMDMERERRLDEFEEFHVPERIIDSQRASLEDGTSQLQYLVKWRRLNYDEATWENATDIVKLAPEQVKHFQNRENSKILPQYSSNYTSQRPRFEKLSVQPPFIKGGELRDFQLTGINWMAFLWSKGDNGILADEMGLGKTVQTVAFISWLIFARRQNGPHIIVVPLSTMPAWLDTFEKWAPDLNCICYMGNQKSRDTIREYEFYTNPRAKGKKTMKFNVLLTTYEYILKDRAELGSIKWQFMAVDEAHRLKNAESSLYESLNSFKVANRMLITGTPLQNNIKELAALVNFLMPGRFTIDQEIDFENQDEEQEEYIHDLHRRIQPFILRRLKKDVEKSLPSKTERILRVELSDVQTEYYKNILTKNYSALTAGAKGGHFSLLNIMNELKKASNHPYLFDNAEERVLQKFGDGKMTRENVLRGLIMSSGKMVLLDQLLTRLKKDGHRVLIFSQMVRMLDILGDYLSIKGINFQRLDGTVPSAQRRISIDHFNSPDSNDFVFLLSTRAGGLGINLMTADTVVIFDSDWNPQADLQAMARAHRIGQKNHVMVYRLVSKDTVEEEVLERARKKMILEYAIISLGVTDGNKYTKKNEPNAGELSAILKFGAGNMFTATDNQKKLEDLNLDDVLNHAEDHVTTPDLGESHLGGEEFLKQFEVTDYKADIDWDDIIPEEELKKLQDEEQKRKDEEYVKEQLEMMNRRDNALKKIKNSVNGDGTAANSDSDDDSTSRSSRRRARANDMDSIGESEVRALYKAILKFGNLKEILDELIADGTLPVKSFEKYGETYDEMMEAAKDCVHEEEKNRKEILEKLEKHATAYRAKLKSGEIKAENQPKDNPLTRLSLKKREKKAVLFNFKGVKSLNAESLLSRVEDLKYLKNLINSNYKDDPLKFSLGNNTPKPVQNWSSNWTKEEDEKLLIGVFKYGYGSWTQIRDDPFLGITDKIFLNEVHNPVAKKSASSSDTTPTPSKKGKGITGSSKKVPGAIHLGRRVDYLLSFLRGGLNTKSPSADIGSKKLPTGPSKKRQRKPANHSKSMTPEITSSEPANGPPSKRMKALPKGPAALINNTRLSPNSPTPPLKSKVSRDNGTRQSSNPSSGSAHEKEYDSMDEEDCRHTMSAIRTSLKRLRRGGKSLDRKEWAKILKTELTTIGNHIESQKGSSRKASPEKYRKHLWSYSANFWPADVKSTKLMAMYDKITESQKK

Turning to `Cc1nc(N2CCCCC2)ncc1-c1cc(O)[nH]n1`, the PXC50 in test [1] (MAX_EFFECT 13.62007168), in [1] (MAX_EFFECT 16.42743222), in test [1] (MAX_EFFECT 31.28598848), in [1] (MAX_EFFECT 33.33333333) and in test [1] (MAX_EFFECT 39.9339934) was below 4 each time. Moreover, the Percent Effect in [2] is -5.23%; in [3], 1.33%; in test [4] it was 13%; in test [5] it was 8.28%; with Trypanosoma cruzi, 1.18%; in test [6], -8.28%. Moreover, the Percent Effect in [7] was 6.65%; in the test filed under Homo sapiens, -20%; in [8], 5.29%; in test [9] it was 7.69%; in [10], -1.87%.
Consider `CC(C)c1nc(CNC2CCCN(c3cccnn3)C2)no1` (stereo not given), for which the PXC50 in test [1] (BOTTOM -4.804668592, HILLSLOPE 1.43236327, MAX_EFFECT 76.8115942, TOP 100.0) was 4.38; in [1] (BOTTOM -10.26857321, HILLSLOPE 1.286287287, MAX_EFFECT 68.70748299, TOP 100.0), 4.3; in test [1] (MAX_EFFECT 0.790513834), below 4; in [1] (MAX_EFFECT 4.444444444) it was below 4; in [1] (MAX_EFFECT 61.12084063), below 4.
As to `O=C(c1ccc(F)c(Cl)c1)N1C[C@@H]2CC[C@H](C1)N(Cc1ccccc1)C2`, the PXC50 in test [1] (MAX_EFFECT 29.03225806), in [1] (MAX_EFFECT 41.91419142) and in test [1] (MAX_EFFECT 44.92753623) was below 4 in each case. Besides, the Percent Effect in test [2] is -1.36%; in [3] it was -13.7%; in test [4], 5.89%; in test [5], 19.2%; with Trypanosoma cruzi it was -6.15%; in test [6] it was 1.6%. Besides, the Percent Effect in [7] was 11.2%; in the test filed under Homo sapiens, -10.1%; in [8] it was 11.5%; in [9], 25.9%; in [10] it was 0.975%.
